ALDH1A1 block – ALDH1A1 (human) enzyme inhibition. 220,000 tested, 7.3% active. Potency, µM (series often up to 75.3 µM), for the others: at the highest dose activity, negative = inhibition, usual class: inhibitors. P00352. Purified ALDH1A1, NADH fluorescence, propionaldehyde substrate;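 further: potency means the concentration at half of the fitted maximal effect; plate controls were no enzyme wells and a reference inhibitor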
JMJD2E inh – JMJD2E (human) inhibition | B2RXH2 | JMJD2E catalytic domain, FDH-coupled NADH fluorescence (FDH is formaldehyde dehydrogenase) | Potency, µM (series often up to 57.1 µM), for the others: top-dose activity change, negative = inhibition, usual class: inhibitors | 230,000 tested, 1.6% active;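 further: potency means the concentration at half of the fitted maximal effect; 0% = wells with enzyme and -100% = buffer wells without enzyme; nearly all actives have a fitted effect of over 50% in size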
Target sequence (B2RXH2 1-337 limits assumed): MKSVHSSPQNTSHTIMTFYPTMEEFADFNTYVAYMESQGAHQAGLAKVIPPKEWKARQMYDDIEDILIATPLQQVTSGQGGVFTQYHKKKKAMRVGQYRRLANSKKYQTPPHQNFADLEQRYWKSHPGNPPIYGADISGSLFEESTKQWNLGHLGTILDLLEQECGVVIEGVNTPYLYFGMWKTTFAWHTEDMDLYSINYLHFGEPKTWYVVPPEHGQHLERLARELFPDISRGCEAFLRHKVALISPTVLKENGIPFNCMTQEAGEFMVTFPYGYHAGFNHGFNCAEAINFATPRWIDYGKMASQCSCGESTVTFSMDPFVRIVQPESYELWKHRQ
HPGD block – inhibitors of human 15-hydroxyprostaglandin dehydrogenase (HPGD); AID 894; purified HPGD, NADH fluorescence kinetic, PGE2 substrate; 150,000 tested, 4.3% active; Potency, µM, without a hit: top-dose activity change, negative = inhibition, actives largely listed as inhibitors; P15428; further: potency means the concentration at half of the fitted maximal effect
Target sequence (P15428 whole entry, looked up): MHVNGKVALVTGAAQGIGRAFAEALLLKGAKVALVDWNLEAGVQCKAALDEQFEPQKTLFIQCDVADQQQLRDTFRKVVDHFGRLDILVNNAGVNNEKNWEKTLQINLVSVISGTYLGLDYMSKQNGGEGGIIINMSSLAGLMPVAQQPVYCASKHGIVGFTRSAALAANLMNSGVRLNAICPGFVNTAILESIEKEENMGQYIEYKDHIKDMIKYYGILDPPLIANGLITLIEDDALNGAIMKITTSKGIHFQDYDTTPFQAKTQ
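NADH formation kinetics: reaction with 30 uM PGE2 and 1 mM NAD+ (final), 20 nM enzyme, Tris-HCl pH 8 with Tween 20, after 15 min compound preincubation at room temperature. Fluorescence change, last versus first of five reads.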
PNC inhibitor – blocks assembly of the perinucleolar compartment; PC3M PTB-GFP, PNC prevalence imaging, 16 h; stronger effect = lower value; activity change (PNC), negative = inhibition, % at 10 µM; 140,000 tested, 3.1% active; AID 2417;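 active means readout at or below -70, meaning at least 70% loss of cells showing the perinucleolar compartment, a nuclear body marking cancer cells; inconclusive means readout between -30 and a set limit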;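 further: plate controls were DMSO wells for no effect and camptothecin positive control wells for full effect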
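PC3M cells stably expressing PTB-GFP, 750–1000 cells/well, treated 16 h at 37 °C with compound (23 nl of library stock), in duplicate. After paraformaldehyde fixation and Hoechst stain, imaged at 20x; PNC prevalence scored by image analysis.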
* = called active by the depositor; ! = not active in a repeat; [ ] = dose if it differs, or a comment. Only some compounds are listed: those with a hit (about 11% of all), similar ones and a draw of the others. Unless noted, the call rests on the fitted dose curve; in most records, active means well fitted inhibition curve with a large enough effect (not every such curve was filed as active); inconclusive means small, poorly fitted or top-dose-only effect, or another doubt; inactive means no such curve, though single readings can be large or run the other way. Unless noted, on the % scale 0 is the no-effect control and ±100 the full control effect.

Results for Cc1ccc2c(c1Br)/C(=N/N1C(=O)c3ccccc3C1=O)C(=O)N2 ?
ALDH1A1 block: 0.751µM*; JMJD2E inh: 0.7%; HPGD block: -12.2%; PNC inhibitor: 58.9

How did CCCCCCCC/C=C\CCCCCCCC(=O)N(CCO)CCO do in these assays?
ALDH1A1 block: inconclusive; HPGD block: -8.4%

Results for CC(=O)OC[C@@H]1O[C@H](C/C=N\O[C@@H](C)c2cn([C@H](CO)Cc3ccccc3)nn2)C=C[C@@H]1OC(C)=O ?
ALDH1A1 block: 10.5%[13.5 µM]

How did COc1ccc(C(=O)CCC(=O)Nc2cccnc2)cc1 do in these assays?
ALDH1A1 block: -5.8%; JMJD2E inh: 1.6%

Results for Clc1cccc(C=NC=Nc2cccc(Cl)c2)c1 ?
ALDH1A1 block: 9.4%; JMJD2E inh: -4.4%; HPGD block: -2.4%

Results for COc1ccccc1NC(=O)CSC(N)=O ?
ALDH1A1 block: 1.58µM*; JMJD2E inh: -3.8%; HPGD block: -3.8%; PNC inhibitor: 21.2

What do the screens show for `FC(F)(F)c1cnc(C(c2ccccn2)c2ncn[nH]2)c(Cl)c1` (centres undefined)?
ALDH1A1 block: 14.0%; JMJD2E inh: 25.1µM*

What do the screens show for `CCCN1C(=O)/C(=C/c2c(N3CCNC(=O)C3CC(=O)OC)nc3c(C)cccn3c2=O)SC1=S` (centres undefined)?
ALDH1A1 block: 5.01µM*; JMJD2E inh: -1.5%

Results for C=CCOC(=O)/C=C/NC(=O)/C=C/C=C/CCCCCCCC(C)O (centres undefined) ?
ALDH1A1 block: -4.5%[13.5 µM]

What do the screens show for `Cc1cc(=O)[nH]c(N/N=C/c2ccc(OC(=O)c3cccnc3)cc2)n1`?
ALDH1A1 block: -6.1%; JMJD2E inh: -11.7%

How did CC(C)(C)NS(=O)(=O)c1ccc(OCC(=O)Nc2ccc3c(c2)OCCO3)cc1 do in these assays?
ALDH1A1 block: 1.78µM*; JMJD2E inh: 1.6%; HPGD block: -5.4%; PNC inhibitor: 0.7

Results for CCOc1cc(CN2CCCCC2)ccc1OC ?
ALDH1A1 block: 0.1%; JMJD2E inh: -1.8%; HPGD block: 0.1%; PNC inhibitor: -27.8

Results for CC(C)Oc1ccc(C(=O)N2CCCc3ccccc32)cc1 ?
ALDH1A1 block: inconclusive; JMJD2E inh: -1.7%; HPGD block: 22.4µM*; PNC inhibitor: 22.0

How did O=C(CN1CCCC1)N1c2ccccc2C=Cc2ccccc21 do in these assays?
ALDH1A1 block: 4.8%; JMJD2E inh: 7.3%

Results for O=C(NC(=S)Nn1cnnc1)c1cccc(Br)c1 ?
ALDH1A1 block: 7.94µM*; JMJD2E inh: 4.9%; HPGD block: 22.4µM*; PNC inhibitor: -27.2

What do the screens show for `Oc1ccc(N2CCN(c3ncnc4sc5c(c34)CCC5)CC2)cc1`?
ALDH1A1 block: inconclusive; JMJD2E inh: -15.3%; HPGD block: -18.9%; PNC inhibitor: inconclusive

How did CC(=O)NS(=O)(=O)c1ccc(NC(=O)COc2ccc(C(=O)c3ccccc3)cc2)cc1 do in these assays?
ALDH1A1 block: 10µM*; JMJD2E inh: 1.9%; HPGD block: 25.1µM*; PNC inhibitor: -11.8

How did CCCCc1ccc(NC2=NCC(=O)N2CCc2ccccc2)cc1 do in these assays?
ALDH1A1 block: 11.1%; JMJD2E inh: -18.3%

Results for Cc1ccc(C)c(-n2c(SCC(=O)NC(C(=O)O)C(C)C)nnc2-c2cccc(Cl)c2)c1 (centres undefined) ?
ALDH1A1 block: -8.3%; JMJD2E inh: 5.3%

What do the screens show for `COc1ccc(C2=NOC(C(=O)N3CCCc4ccccc43)C2)cc1` (centres undefined)?
ALDH1A1 block: 12.6µM*; JMJD2E inh: -0.3%; HPGD block: -8.8%; PNC inhibitor: -3.9

What do the screens show for `CCN(CC)S(=O)(=O)c1ccc(N2CCOCC2)c(NS(=O)(=O)c2ccc(C)cc2)c1`?
ALDH1A1 block: 2.24µM*; JMJD2E inh: -10.0%; HPGD block: -21.7%; PNC inhibitor: 8.8

Results for Cc1cccc(N2CCN(S(=O)(=O)c3cccc4nonc34)CC2)c1C ?
ALDH1A1 block: -5.0%; JMJD2E inh: 6.0%; HPGD block: -14.1%; PNC inhibitor: 0.1

How did O=[N+]([O-])/C(C=Nc1ccccc1O)=C\Nc1ccccc1O do in these assays?
JMJD2E inh: 12.6µM*

How did CCOc1ncccc1C(=O)OCC(=O)c1cc(OC)c(OC)c(OC)c1 do in these assays?
JMJD2E inh: -2.0%

What do the screens show for `Cc1ccc(C(=O)NC(=S)Nn2cnnc2)cc1`?
ALDH1A1 block: 20µM*; JMJD2E inh: -9.2%; HPGD block: inconclusive; PNC inhibitor: -19.9

How did Cc1c(Cl)cccc1NC(=O)Cn1cccc1 do in these assays?
ALDH1A1 block: 7.6%; JMJD2E inh: 0.3%; HPGD block: 17.8µM*; PNC inhibitor: -0.1

Results for O=C(CSc1nnc(COc2ccccc2Cl)o1)NC(=O)NCc1ccco1 ?
ALDH1A1 block: inconclusive; JMJD2E inh: -1.4%

How did CSc1nc2ccc(NS(=O)(=O)c3ccc(Cl)s3)cc2s1 do in these assays?
ALDH1A1 block: 39.8µM*; JMJD2E inh: -16.4%; HPGD block: 25.1µM*; PNC inhibitor: -7.1

Results for COc1ccc(C(=O)NCC(=O)N=Nc2c(O)n(Cc3ccccc3)c3ccccc23)cc1OC ?
ALDH1A1 block: 17.8µM*; JMJD2E inh: -19.8%; HPGD block: -6.4%; PNC inhibitor: -16.8

Results for COc1ccc(NC(=O)c2cccs2)cc1 ?
ALDH1A1 block: -3.7%; JMJD2E inh: -7.3%; HPGD block: -9.2%; PNC inhibitor: -18.5

How did Cc1[nH]c2ccccc2c1CN1CCN(c2ccccn2)CC1 do in these assays?
JMJD2E inh: -1.0%

What do the screens show for `O=C(NCCc1ccccc1)C1CCN(C(=O)c2sccc2-n2cccc2)CC1`?
ALDH1A1 block: 3.98µM*; JMJD2E inh: 2.6%; HPGD block: -8.4%; PNC inhibitor: inconclusive

Results for CS(=O)(=O)N1CCC2(CCCN(c3ncccn3)C2)CC1 ?
ALDH1A1 block: -0.4%; HPGD block: -19.5%

How did CCc1oc2ccccc2c1C(=O)c1cc(Br)c(O)c(Br)c1 do in these assays?
ALDH1A1 block: -8.9%[13.5 µM]; JMJD2E inh: -9.3%; HPGD block: 17.8µM*!; PNC inhibitor: 26.0

Results for O=C(CSc1ncccn1)N1CCN(S(=O)(=O)c2ccccc2)CC1 ?
JMJD2E inh: -2.5%

Results for O=C(Cn1c(NCCCO)nc2ccccc21)c1cccc(Br)c1 ?
ALDH1A1 block: 28.2µM*; JMJD2E inh: -0.6%; HPGD block: -25.4%; PNC inhibitor: 27.2

Assay outcomes as filed in PubChem.
